Laboratory results from the supplement of paper PMC12067926.

Key:
Assay in all cases: relative growth (AUC of 72 h growth curve relative to DMSO control, dAUC) (ratio); higher = more growth (less inhibition), active = hit call of the paper
Settings in all cases: 20 µM;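 active = growth AUC significantly below the DMSO wells by Dunnett test; inactive = the rest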
[1] = test system: Aeromonas 1 (Aeromonas sp. AE235)
How it was run: (§1)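 For relative growth (dAUC), the spline-integrated area under the growth curve was divided by the mean of the DMSO controls. Results were averaged over three biological replicates. Each replicate used a 1:100 dilution, into 96-well plates holding each chemical at 20 µM (1% DMSO), of isolates from Icelandic stream sediments and Silwood Park soil or whole sediment communities that had been grown to carrying capacity in Luria–Bertani medium. Plates were shaken briefly before each hourly A600 reading over 72 h.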

[2] = test system: Aeromonas 2 (Aeromonas sobria)
How it was run: as §1

[3] = test system: Aeromonas 3 (Aeromonas popoffii)
How it was run: as §1

[4] = test system: Argrobacterium 1 (Agrobacterium sp.)
How it was run: as §1

[5] = test system: Arthrobacter 1 (Arthrobacter humicola)
How it was run: as §1

[6] = test system: Arthrobacter 2 (Arthrobacter humicola)
How it was run: as §1

[7] = test system: Arthrobacter 3 (Arthrobacter sp.)
How it was run: as §1

Community 10 = test system: Community 10
How it was run: as §1

Community 4 = test system: Community 4
How it was run: as §1

Community 6 = test system: Community 6
How it was run: as §1

Community 7 = test system: Community 7
How it was run: as §1

Community 8 = test system: Community 8
How it was run: as §1

Community 9 = test system: Community 9
How it was run: as §1

[8] = test system: Flavobacterium 1 (Flavobacterium glaciei)
How it was run: as §1

[9] = test system: Flavobacterium 2 (Flavobacterium succinicans)
How it was run: as §1

[10] = test system: Hymenobacter 1 (Hymenobacter glaciei)
How it was run: as §1

[11] = test system: Microbacterium 1 (Microbacterium arborescens)
How it was run: as §1

[12] = test system: Neobacillus 1 (Neobacillus soli)
How it was run: as §1

[13] = test system: Oryzobacter 1 (Oryzobacter terrae)
How it was run: as §1

[14] = test system: Paenibacillus 1 (Paenibacillus castaneae)
How it was run: as §1

Measured: relative growth

CO/N=C(/C(=O)OC)c1ccccc1CO/N=C(\C)c1cccc(C(F)(F)F)c1
inactive: [1] 0.966 | [2] 0.929 | [3] 0.961 | [4] 1.07 | [5] 0.928 | [6] 0.876 | [7] 0.97 | Community 10 0.708 | Community 4 0.822 | Community 6 0.809 | Community 7 1.05 | Community 8 0.968 | Community 9 0.784 | [8] 0.975 | [9] 0.943 | [10] 1.05 | [11] 0.99 | [12] 1 | [14] 0.9
1.26: [13]

O=C1C=C(N(Cc2ccc(Cl)nc2)CC(F)F)CO1
inactive: [1] 0.953 | [2] 0.967 | [3] 0.978 | [4] 0.974 | [5] 1.05 | [6] 1.08 | [7] 1.01 | Community 10 0.814 | Community 4 1.01 | Community 6 0.923 | Community 7 0.945 | Community 8 0.997 | Community 9 0.992 | [8] 1.09 | [9] 0.993 | [10] 1.1 | [11] 1.04 | [12] 1.02 | [13] 1.11 | [14] 0.899

CCOc1ccc(C(C)(C)COCc2cccc(Oc3ccccc3)c2)cc1
inactive: [1] 1.01 | [2] 1.02 | [3] 1.02 | [4] 1.04 | [5] 1.01 | [6] 0.801 | [7] 0.816 | Community 10 1.02 | Community 4 0.901 | Community 6 0.979 | Community 7 1.04 | Community 8 1.06 | Community 9 0.965 | [8] 0.785 | [9] 0.958 | [10] 0.929 | [11] 1.04 | [12] 0.881 | [13] 1.05 | [14] 0.942

CCOC(=O)OC1=C(c2cc(C)ccc2C)C(=O)N[C@]12CC[C@@H](OC)CC2
inactive: [1] 0.965 | [2] 0.981 | [3] 1.01 | [4] 1.03 | [5] 1.17 | [6] 1.03 | [7] 0.986 | Community 10 0.945 | Community 4 1.14 | Community 6 1.02 | Community 7 1.03 | Community 8 0.995 | Community 9 1.03 | [8] 1.08 | [9] 1.05 | [10] 0.987 | [11] 1.01 | [12] 1.09 | [13] 1.05 | [14] 1.01

Cc1cc(C)nc(Nc2ccccc2)n1
inactive: [1] 0.974 | [2] 0.977 | [3] 1.07 | [4] 0.874 | [5] 0.948 | [6] 0.929 | [7] 1.03 | Community 10 1.07 | Community 4 0.984 | Community 6 1.04 | Community 7 1.09 | Community 8 1.03 | Community 9 1.03 | [8] 1.01 | [9] 0.983 | [10] 1.1 | [11] 1.03 | [12] 0.999 | [13] 0.978 | [14] 0.762

COc1cc(C)c(C(=O)c2c(OC)ccc(Br)c2C)c(OC)c1OC
inactive: [1] 1.07 | [2] 1.03 | [3] 1.1 | [4] 1.04 | [5] 1.15 | [6] 0.768 | [7] 0.949 | Community 10 0.986 | Community 4 1.1 | Community 6 1.05 | Community 7 0.987 | Community 8 1.08 | Community 9 1.12 | [8] 0.992 | [9] 1.02 | [10] 1.16 | [11] 1.03 | [12] 1.06 | [13] 1.07 | [14] 0.965

Oc1ccc(Cl)cc1Cc1cc(Cl)ccc1O
active: [1] 0.522 | [2] 0.00195 | [3] 0.275 | [5] 0.00578 | [6] 0.00499 | [7] 0.011 | Community 6 0.496 | Community 8 0.654 | Community 9 0.327 | [8] 0.0108 | [9] 0.00242 | [10] 0.0173 | [12] 0.731 | [13] 0.00429 | [14] 0.00339
inactive: [4] 0.959 | Community 10 0.642 | Community 4 0.664 | Community 7 0.862 | [11] 0.869

CCC(=O)Nc1ccc(Cl)c(Cl)c1
inactive: [1] 0.948 | [2] 0.953 | [3] 0.955 | [4] 0.923 | [5] 1.12 | [6] 1 | [7] 1.02 | Community 10 0.919 | Community 4 1.07 | Community 6 1.01 | Community 7 0.951 | Community 8 1.06 | Community 9 1.03 | [8] 1.02 | [9] 0.965 | [10] 0.981 | [11] 1.02 | [12] 0.962 | [13] 1.02 | [14] 0.968

CC(C)N(C(=O)COc1nnc(C(F)(F)F)s1)c1ccc(F)cc1
inactive: [1] 1.04 | [2] 0.994 | [3] 0.973 | [4] 1.02 | [5] 1.05 | [6] 0.894 | [7] 1.02 | Community 10 0.763 | Community 4 1.04 | Community 6 0.92 | Community 7 1.13 | Community 8 1.02 | Community 9 0.986 | [8] 1.01 | [9] 0.927 | [10] 0.849 | [11] 1.04 | [12] 0.965 | [13] 1.16 | [14] 0.899

CC(C)N1C(=O)c2ccccc2NS1(=O)=O
inactive: [1] 0.965 | [2] 0.994 | [3] 0.991 | [4] 0.998 | [5] 1.03 | [6] 1.05 | [7] 1.13 | Community 10 0.86 | Community 4 0.932 | Community 6 0.962 | Community 7 1.02 | Community 8 0.996 | Community 9 1.01 | [8] 1.09 | [9] 1.02 | [10] 1.09 | [11] 0.977 | [12] 1.04 | [13] 1.02 | [14] 0.96

CC[C@H](C)C1O[C@]2(C=C[C@@H]1C)C[C@@H]1C[C@@H](C/C=C(\C)[C@@H](O[C@H]3C[C@H](OC)[C@@H](O[C@H]4C[C@H](OC)[C@H](NC)[C@H](C)O4)[C@H](C)O3)[C@@H](C)/C=C/C=C3\CO[C@@H]4[C@H](O)C(C)=C[C@@H](C(=O)O1)[C@]34O)O2 (stereo not given in full)
inactive: [1] 1.08 | [2] 0.923 | [3] 0.979 | [4] 1.11 | Community 10 0.9 | Community 4 0.787 | Community 7 0.976 | Community 8 0.952 | [9] 0.832 | [11] 1.04 | [12] 0.894
active: [5] 0.108 | [6] 0.00328 | [7] 0.324 | Community 6 0.509 | Community 9 0.404 | [8] 0.0154 | [10] 0.356 | [13] 0.00218 | [14] 0.0061

COc1cc(OC)nc(NC(=O)NS(=O)(=O)c2ncccc2C(=O)N(C)C)n1
inactive: [1] 1.06 | [2] 1.01 | [3] 1.03 | [4] 0.995 | [5] 0.976 | [6] 1.11 | [7] 1.05 | Community 10 1.11 | Community 4 1.08 | Community 6 1.06 | Community 7 1.02 | Community 8 1.07 | Community 9 1.08 | [8] 1.12 | [9] 1.08 | [10] 1.16 | [11] 1.04 | [12] 1.1 | [13] 0.98 | [14] 1.08

Fc1ccc(Oc2ccnc3cc(Cl)cc(Cl)c23)cc1
inactive: [1] 1.01 | [2] 1.03 | [3] 1 | [4] 1.06 | [5] 0.954 | [6] 1.1 | [7] 1.08 | Community 10 0.887 | Community 4 0.987 | Community 6 0.935 | Community 7 0.843 | Community 8 1.01 | Community 9 1.03 | [8] 1.04 | [9] 1.01 | [10] 1.13 | [11] 0.999 | [12] 1.09 | [13] 1.01 | [14] 0.927

CC(C1CC1)C(O)(Cn1cncn1)c1ccc(Cl)cc1 (stereo not given)
inactive: [1] 0.97 | [2] 0.942 | [3] 0.964 | [4] 1.09 | [5] 0.89 | [6] 0.961 | [7] 0.944 | Community 10 1.02 | Community 4 1.01 | Community 6 1.02 | Community 7 1.02 | Community 8 1.04 | Community 9 0.989 | [8] 0.999 | [9] 0.955 | [10] 1.03 | [11] 0.987 | [12] 0.985 | [13] 0.982 | [14] 0.959

CC(C)OC(=O)C(C(=O)OC(C)C)=C1SCCS1
inactive: [1] 0.961 | [2] 0.967 | [3] 0.993 | [4] 1.02 | [5] 1.02 | [6] 0.922 | [7] 0.975 | Community 10 0.804 | Community 4 0.901 | Community 6 0.886 | Community 7 1.15 | Community 8 1 | Community 9 0.964 | [8] 0.993 | [9] 0.947 | [10] 1.09 | [11] 1.02 | [12] 1.01 | [13] 1.12 | [14] 0.965
